From article PMC7862700, “An all-to-all approach to the identification of sequence-specific readers for epigenetic DNA modifications on cytosine” come the findings set out here.

What all share (test): DAPPL (digital affinity profiling via proximity ligation, sequencing); 10 mM Tris-HCl pH 7.5, 50 mM NaCl, 1 mM DTT, 4% glycerol, room temperature, 30 min; GST-TFs on glutathione beads, 16-mer random dsDNA library, 0.1% formaldehyde crosslink after washing; high values mean tight binding
The target of assay [1] is T1, FEV (Homo sapiens, UniProt Q99581 1-238).
T1 sequence: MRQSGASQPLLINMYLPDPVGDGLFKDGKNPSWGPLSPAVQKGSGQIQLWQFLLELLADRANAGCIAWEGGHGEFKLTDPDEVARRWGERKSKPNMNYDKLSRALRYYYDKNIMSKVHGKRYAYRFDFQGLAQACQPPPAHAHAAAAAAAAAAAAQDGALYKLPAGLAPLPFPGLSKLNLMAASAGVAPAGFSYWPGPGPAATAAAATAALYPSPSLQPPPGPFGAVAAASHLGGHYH
Particulars: protein: recombinant; tags: N-terminal GST; dsDNA, one strand shown. In short, it runs like this:
(§1)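 Human transcription factors fused to GST were expressed in yeast, captured on glutathione beads, given DNA barcodes and pooled with a GST-only negative control. Pools were incubated with 200 nmole of a 16-mer random double-stranded DNA library in Tris/NaCl/DTT/glycerol buffer at room temperature for 30 min. They were then washed, crosslinked with 0.1% formaldehyde, proximity-ligated (BsaI/T4 ligase, 1 h, 37 °C), PCR-amplified and sequenced on an Illumina NextSeq500. Binding signal is each 6-mer's read frequency for a factor divided by its frequency for the GST control.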

For assay [2], the target named is ETV5 (Homo sapiens, UniProt P41161 1-510). The note with it: protein: recombinant; tags: N-terminal GST; dsDNA, one strand shown. The essentials:
as §1

The target in assay [3] is HSF1 (Homo sapiens, UniProt Q00613 1-529). Particulars: protein: recombinant; tags: N-terminal GST; chain copies: 3; dsDNA, one strand shown. In short, it runs like this:
as §1

In assay [4] the target is T2, SPIC (Homo sapiens, UniProt Q8N5J4 1-248).
T2 sequence: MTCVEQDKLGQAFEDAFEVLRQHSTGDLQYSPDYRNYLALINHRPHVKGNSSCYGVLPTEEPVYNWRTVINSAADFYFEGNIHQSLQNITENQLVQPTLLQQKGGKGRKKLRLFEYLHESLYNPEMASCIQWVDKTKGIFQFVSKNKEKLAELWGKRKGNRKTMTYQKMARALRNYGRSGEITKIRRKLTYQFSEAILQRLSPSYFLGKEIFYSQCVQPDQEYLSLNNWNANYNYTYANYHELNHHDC
The note with it: protein: recombinant; tags: N-terminal GST; dsDNA, one strand shown. The essentials:
as §1

Assay [5] deals with ELF4 (Homo sapiens, UniProt Q99607 1-663). Particulars: protein: recombinant; tags: N-terminal GST; dsDNA, one strand shown. The essentials:
as §1

Assay [6] concerns the target T3, ELK4 (Homo sapiens, UniProt P28324-2 1-405).
T3 sequence: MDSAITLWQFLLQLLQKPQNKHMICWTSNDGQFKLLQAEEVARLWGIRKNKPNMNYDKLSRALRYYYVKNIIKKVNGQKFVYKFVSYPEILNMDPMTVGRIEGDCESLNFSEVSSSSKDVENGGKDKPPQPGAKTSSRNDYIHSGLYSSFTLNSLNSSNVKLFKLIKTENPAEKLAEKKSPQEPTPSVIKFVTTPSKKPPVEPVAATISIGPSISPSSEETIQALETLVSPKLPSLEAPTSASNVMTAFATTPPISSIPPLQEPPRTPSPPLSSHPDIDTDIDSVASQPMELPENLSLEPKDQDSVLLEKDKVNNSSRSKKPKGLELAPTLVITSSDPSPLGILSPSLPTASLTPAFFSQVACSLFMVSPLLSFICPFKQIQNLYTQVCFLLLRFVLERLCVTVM
The note with it: protein: recombinant; tags: N-terminal GST; dsDNA, one strand shown. In short, it runs like this: as §1

The target of assay [7] is T4, ETV2 (Homo sapiens, UniProt O00321 1-342).
T4 sequence: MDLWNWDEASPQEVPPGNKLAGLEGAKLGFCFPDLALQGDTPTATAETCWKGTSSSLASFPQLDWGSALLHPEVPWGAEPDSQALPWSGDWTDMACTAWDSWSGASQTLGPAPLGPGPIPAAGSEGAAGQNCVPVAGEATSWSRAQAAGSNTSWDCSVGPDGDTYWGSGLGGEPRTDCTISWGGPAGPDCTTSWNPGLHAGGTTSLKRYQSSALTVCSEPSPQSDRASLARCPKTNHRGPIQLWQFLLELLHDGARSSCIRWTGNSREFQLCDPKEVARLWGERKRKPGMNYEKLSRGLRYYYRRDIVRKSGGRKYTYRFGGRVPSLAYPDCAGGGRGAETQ
The note with it: protein: recombinant; tags: N-terminal GST; dsDNA, one strand shown. The essentials: as §1

In assay [8] the target is T5, ELF3 (Homo sapiens, UniProt P78545 1-371).
T5 sequence: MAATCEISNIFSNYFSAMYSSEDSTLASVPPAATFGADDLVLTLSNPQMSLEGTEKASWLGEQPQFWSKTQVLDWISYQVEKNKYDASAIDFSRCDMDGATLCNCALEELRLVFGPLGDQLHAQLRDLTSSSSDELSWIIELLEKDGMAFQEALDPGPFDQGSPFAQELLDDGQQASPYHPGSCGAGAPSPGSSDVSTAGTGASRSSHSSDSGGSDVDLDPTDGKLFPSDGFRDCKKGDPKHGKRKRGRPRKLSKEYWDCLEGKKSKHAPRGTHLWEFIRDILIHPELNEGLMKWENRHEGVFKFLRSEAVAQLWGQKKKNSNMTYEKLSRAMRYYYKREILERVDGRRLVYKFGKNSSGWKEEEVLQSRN
Particulars: protein: recombinant; tags: N-terminal GST; dsDNA, one strand shown. In short, it runs like this: as §1

The target in assay [9] is CRX (Homo sapiens, UniProt O43186 1-299). The note with it: protein: recombinant; tags: N-terminal GST; dsDNA, one strand shown. In short, it runs like this: as §1
The target of assay [10] is ETV1 (Homo sapiens, UniProt P50549 1-477). The note with it: protein: recombinant; tags: N-terminal GST; dsDNA, one strand shown. In short, it runs like this:
as §1

Assay [11] addresses T6, ERF (Homo sapiens, UniProt P50548 1-548).
T6 sequence: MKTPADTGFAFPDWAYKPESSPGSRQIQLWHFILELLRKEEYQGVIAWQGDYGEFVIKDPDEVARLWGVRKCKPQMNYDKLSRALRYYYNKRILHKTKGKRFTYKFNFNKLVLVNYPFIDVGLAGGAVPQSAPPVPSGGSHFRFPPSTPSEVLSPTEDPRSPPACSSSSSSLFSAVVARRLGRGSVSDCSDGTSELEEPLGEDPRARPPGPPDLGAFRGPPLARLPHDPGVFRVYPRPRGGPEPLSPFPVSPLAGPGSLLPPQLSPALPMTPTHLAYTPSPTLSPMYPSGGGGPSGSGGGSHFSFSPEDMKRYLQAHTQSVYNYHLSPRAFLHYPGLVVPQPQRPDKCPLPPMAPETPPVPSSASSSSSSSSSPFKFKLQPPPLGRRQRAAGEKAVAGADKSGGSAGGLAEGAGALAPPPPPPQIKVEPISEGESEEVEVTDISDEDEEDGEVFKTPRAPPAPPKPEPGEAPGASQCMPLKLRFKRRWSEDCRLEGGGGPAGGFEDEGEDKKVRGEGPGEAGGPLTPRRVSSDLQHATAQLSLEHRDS
Particulars: protein: recombinant; tags: N-terminal GST; dsDNA, one strand shown. In short, it runs like this: as §1

The target of assay [12] is T7, ETV3L (Homo sapiens, UniProt Q6ZN32 1-361).
T7 sequence: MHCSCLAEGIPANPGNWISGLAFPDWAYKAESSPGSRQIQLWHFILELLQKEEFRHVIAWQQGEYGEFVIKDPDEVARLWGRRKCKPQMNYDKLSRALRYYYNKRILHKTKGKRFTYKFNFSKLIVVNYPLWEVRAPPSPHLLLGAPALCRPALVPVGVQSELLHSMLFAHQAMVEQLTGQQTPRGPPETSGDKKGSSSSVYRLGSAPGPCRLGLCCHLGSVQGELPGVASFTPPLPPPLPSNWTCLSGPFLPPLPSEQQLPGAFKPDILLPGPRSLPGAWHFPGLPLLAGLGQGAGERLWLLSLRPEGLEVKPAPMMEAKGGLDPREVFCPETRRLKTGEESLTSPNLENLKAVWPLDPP
The note with it: protein: recombinant; tags: N-terminal GST; dsDNA, one strand shown. The essentials: as §1

Assay [13] deals with T8, ETS2 (Homo sapiens, UniProt P15036 1-469).
T8 sequence: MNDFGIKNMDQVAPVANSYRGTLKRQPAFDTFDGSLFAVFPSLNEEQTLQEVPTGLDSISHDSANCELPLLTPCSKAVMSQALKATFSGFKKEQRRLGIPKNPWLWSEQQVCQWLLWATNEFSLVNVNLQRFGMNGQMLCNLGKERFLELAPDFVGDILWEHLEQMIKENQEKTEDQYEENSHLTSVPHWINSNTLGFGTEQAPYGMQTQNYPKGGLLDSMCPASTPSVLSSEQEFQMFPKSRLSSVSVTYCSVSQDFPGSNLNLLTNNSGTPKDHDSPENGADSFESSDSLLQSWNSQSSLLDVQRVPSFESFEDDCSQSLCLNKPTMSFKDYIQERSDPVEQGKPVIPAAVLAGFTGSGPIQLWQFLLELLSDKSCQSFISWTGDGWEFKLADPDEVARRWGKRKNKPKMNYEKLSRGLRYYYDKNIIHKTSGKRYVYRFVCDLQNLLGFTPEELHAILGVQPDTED
Particulars: protein: recombinant; tags: N-terminal GST; dsDNA, one strand shown. In short, it runs like this: as §1

Assay [14] has as its target T9, SPDEF (Homo sapiens, UniProt O95238 1-335).
T9 sequence: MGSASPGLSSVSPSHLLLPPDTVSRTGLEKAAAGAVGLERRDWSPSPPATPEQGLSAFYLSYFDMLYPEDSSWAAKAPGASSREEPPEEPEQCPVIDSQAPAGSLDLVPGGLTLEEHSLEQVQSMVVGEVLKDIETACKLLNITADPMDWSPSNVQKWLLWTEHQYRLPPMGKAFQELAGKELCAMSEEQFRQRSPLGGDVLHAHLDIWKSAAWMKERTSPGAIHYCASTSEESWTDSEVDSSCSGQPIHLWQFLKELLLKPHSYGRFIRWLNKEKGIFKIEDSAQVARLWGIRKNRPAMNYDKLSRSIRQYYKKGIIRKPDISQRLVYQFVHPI
Particulars: protein: recombinant; tags: N-terminal GST; dsDNA, one strand shown. In short, it runs like this: as §1

Assay [15] has as its target T10, ETV7 (Homo sapiens, UniProt Q9Y603 1-341).
T10 sequence: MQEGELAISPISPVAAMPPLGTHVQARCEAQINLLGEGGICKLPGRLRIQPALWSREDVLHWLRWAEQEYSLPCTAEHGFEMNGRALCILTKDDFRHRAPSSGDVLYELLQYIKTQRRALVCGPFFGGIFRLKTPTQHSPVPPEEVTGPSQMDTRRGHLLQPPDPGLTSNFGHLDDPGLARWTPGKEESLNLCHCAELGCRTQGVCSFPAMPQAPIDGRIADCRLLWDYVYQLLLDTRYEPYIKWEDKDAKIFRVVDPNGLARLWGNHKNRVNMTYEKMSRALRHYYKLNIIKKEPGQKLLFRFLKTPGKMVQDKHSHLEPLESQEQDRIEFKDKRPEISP
The note with it: protein: recombinant; tags: N-terminal GST; dsDNA, one strand shown. In short, it runs like this: as §1

Assay [16] addresses T11, ELF5 (Homo sapiens, UniProt Q9UKW6-2 1-255).
T11 sequence: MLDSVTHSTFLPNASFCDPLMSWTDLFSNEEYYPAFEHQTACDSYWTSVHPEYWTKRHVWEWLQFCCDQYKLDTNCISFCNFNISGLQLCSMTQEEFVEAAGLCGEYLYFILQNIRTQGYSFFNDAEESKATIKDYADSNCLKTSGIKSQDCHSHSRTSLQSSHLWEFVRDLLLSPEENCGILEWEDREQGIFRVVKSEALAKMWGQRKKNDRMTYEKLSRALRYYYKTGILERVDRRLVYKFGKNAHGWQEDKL
The note with it: protein: recombinant; tags: N-terminal GST; dsDNA, one strand shown. The essentials:
as §1

For assay [17], the target named is T12, ETV3 (Homo sapiens, UniProt P41162-2 1-143).
T12 sequence: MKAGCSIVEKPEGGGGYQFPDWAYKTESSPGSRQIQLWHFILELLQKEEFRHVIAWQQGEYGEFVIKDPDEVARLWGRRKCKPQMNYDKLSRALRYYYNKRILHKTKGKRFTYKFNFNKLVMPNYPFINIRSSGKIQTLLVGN
Particulars: protein: recombinant; tags: N-terminal GST; dsDNA, one strand shown. In short, it runs like this:
as §1

Assay [18] has as its target ETV6 (Homo sapiens, UniProt P41212 1-452). The note with it: protein: recombinant; tags: N-terminal GST; dsDNA, one strand shown. The essentials:
as §1

Sequence of HSF1 (Q00613 whole entry): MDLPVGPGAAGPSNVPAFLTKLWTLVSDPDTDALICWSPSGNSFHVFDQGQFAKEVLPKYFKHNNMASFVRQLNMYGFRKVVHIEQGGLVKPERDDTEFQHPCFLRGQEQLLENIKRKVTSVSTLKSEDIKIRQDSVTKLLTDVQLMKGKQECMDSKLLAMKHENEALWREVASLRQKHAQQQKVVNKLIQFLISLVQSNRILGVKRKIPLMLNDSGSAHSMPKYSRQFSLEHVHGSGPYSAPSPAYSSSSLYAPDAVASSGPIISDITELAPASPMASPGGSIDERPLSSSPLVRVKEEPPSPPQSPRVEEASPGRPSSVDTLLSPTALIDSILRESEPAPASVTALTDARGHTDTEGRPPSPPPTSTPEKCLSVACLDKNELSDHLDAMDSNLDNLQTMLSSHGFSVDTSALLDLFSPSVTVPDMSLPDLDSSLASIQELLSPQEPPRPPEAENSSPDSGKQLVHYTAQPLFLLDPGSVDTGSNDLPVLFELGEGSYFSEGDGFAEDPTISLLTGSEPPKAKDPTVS
Sequence of ELF4 (Q99607 whole entry): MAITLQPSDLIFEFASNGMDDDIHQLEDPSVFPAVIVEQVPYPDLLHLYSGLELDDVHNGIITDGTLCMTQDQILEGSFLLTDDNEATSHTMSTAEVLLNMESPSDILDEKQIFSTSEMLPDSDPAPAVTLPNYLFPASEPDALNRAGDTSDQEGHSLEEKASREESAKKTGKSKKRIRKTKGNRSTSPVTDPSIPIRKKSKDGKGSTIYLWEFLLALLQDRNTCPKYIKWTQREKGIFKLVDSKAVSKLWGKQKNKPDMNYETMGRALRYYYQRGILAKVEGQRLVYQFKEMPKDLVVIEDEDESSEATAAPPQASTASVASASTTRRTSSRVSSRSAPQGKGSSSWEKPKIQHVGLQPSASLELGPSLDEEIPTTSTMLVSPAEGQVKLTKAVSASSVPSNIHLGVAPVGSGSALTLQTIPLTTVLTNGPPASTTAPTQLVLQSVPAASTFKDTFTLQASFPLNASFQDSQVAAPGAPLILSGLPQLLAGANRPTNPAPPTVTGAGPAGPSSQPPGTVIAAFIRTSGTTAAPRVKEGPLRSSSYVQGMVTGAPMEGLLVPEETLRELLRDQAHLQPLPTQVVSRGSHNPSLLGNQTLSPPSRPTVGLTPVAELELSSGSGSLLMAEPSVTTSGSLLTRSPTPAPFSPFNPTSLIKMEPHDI
Sequence of ETV5 (P41161 whole entry): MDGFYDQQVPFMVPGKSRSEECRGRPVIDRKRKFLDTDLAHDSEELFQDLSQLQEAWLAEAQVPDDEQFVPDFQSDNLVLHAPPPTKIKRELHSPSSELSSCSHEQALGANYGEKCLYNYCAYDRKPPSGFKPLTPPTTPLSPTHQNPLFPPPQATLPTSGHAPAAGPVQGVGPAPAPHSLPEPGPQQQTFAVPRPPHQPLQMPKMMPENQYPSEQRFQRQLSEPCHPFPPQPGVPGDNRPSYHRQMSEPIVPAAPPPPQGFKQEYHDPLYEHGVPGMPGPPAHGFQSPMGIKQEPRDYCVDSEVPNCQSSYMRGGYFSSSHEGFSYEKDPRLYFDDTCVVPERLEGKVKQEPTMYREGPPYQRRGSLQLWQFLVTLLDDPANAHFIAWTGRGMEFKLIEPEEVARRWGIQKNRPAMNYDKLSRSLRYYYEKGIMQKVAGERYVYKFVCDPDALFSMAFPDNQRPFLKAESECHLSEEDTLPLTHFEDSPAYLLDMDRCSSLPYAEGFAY
Sequence of CRX (O43186 whole entry): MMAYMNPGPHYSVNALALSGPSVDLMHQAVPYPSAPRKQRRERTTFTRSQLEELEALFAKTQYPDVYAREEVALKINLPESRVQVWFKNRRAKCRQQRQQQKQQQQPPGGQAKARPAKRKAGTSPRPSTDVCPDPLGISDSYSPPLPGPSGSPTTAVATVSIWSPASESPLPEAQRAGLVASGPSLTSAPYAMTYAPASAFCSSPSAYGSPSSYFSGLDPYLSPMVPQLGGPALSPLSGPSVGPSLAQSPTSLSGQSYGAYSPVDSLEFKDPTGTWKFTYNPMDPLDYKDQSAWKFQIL
Sequence of ETV6 (P41212 whole entry): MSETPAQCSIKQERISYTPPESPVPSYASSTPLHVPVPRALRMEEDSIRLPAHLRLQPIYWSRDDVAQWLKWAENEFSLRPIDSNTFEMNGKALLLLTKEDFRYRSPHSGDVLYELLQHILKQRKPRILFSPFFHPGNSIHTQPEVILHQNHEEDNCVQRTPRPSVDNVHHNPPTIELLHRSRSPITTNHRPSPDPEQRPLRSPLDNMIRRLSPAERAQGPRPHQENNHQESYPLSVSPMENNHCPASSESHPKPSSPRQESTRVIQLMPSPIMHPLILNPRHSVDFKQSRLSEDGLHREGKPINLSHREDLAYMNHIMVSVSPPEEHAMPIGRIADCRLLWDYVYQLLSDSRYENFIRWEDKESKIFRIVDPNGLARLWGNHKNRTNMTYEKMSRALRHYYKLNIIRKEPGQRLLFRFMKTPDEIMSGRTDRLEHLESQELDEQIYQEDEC
Sequence of ETV1 (P50549 whole entry): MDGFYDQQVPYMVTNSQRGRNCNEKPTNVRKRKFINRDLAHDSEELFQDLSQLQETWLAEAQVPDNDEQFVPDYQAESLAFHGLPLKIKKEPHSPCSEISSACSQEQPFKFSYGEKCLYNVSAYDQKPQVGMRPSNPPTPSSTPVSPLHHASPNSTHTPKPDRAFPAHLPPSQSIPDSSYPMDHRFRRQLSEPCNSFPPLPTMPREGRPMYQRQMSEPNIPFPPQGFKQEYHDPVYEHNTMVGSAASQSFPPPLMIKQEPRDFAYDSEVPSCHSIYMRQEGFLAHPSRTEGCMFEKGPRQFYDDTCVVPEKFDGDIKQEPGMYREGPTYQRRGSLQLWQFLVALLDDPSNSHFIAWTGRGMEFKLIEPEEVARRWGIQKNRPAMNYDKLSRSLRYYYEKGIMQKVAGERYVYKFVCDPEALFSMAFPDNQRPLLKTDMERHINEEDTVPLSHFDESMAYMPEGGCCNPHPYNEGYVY

As to TTCGTC, the binding signal in assay [1] was 1.21 fold enrichment (6-mer frequency, TF over GST control); in assay [2], 1.33 fold enrichment (6-mer frequency, TF over GST control); in assay [3], 1.25 fold enrichment (6-mer frequency, TF over GST control); in [4] it was 1.23 fold enrichment (6-mer frequency, TF over GST control); in [5], 1.29 fold enrichment (6-mer frequency, TF over GST control); in assay [6], 1.41 fold enrichment (6-mer frequency, TF over GST control). Also, the binding signal in assay [7] is 1.33 fold enrichment (6-mer frequency, TF over GST control); in assay [8] it was 1.39 fold enrichment (6-mer frequency, TF over GST control); in assay [9], 1.09 fold enrichment (6-mer frequency, TF over GST control); in [10], 1.26 fold enrichment (6-mer frequency, TF over GST control); in assay [11], 1.36 fold enrichment (6-mer frequency, TF over GST control); in assay [12], 1.23 fold enrichment (6-mer frequency, TF over GST control). Further, the binding signal in assay [13] was 1.31 fold enrichment (6-mer frequency, TF over GST control); in assay [14] it was 1.29 fold enrichment (6-mer frequency, TF over GST control); in assay [15], 1.22 fold enrichment (6-mer frequency, TF over GST control); in [16], 1.18 fold enrichment (6-mer frequency, TF over GST control); in assay [17] it was 1.31 fold enrichment (6-mer frequency, TF over GST control); in assay [18], 1.23 fold enrichment (6-mer frequency, TF over GST control).
